{
  "source": "PubChem BioAssay (Tox21)",
  "note": "Inconclusive results are not listed. A call without a number means that no potency is given here. Active and inactive are the calls of the source. Calls follow the shape of the full dose curve.",
  "data": [
    {"test": "qHTS assay for small molecules that induce genotoxicity in human embryonic kidney cells expressing luciferase-tagged ATAD5 - cell viability (AID 651634); also: nearly all actives have a fitted effect of over 25% in size", "conditions": "HEK293T ATAD5-luc cells viability, CellTiter-Fluor, 15.5 h; series mostly up to 83.3 µM", "excerpt": "National Center for Advancing Translational Sciences [NCATS]\nNIH Chemical Genomics Center [NCGC]\nU.S. Environmental Protection Agency [EPA]\nNational Institutes of Environmental Health Sciences [NIEHS]\nNational Toxicology Program [NTP]\nU.S. Food and Drug Administration [FDA]\nEnhanced Level of Genome Instability Gene 1 (ELG1; human ATAD5) protein levels increase in response to various types of DNA damage. Using a luciferase reporter-gene tagged with ElG1, a cell-based assay [developed by Kyungjae Myung, NHGRI, NIH] was used to measure the induction of ATAD5 in human embryonic kidney cells (HEK293T). So, increase in luciferase activity can be used to identify the compounds that cause genetic stress. In addition to genotoxicity, these cells were also used to test for cytotoxicity by measuring the protease activity within live cells.\nTox21 Assay Protocol Summary:\nFor cytotoxicity screening, 2,000 cells in 5 uL/well were dispensed into white, solid-bottom 1536-well plates using a Multidrop Combi (Thermo Scientific) dispenser. Following transfer of 23 nL compound or DMSO vehicle by a pin tool, the plates were incubated 15.5 hr at 37C and 5% CO2. 1 ul CellTiter-Fluor reagent (Promega, Madison, WI) was then added to each plate and following 30 min incubation at 37C, fluorescence intensity was quantified on a ViewLux CCD-based plate reader.", "values": [
      {"compound": "CCC#N", "Potency": "inactive"},
      {"compound": "CCSC(=O)N(CC)C1CCCCC1", "Potency": "inactive"},
      {"compound": "Cc1coc2c1CCC(C)C2", "note": "(stereo not given)", "Potency": "inactive"},
      {"compound": "CC(CCc1ccccc1)NC(C)C(O)c1ccc(O)cc1", "note": "(stereo not given)", "Potency": "inactive"},
      {"compound": "Cc1cnc[nH]1", "Potency": "inactive"},
      {"compound": "CCOC(=O)/C=C(C)/C=C/C[C@@H](C)CCCC(C)C", "Potency": "inactive"},
      {"compound": "CC1(C)CON(Cc2ccccc2Cl)C1=O", "Potency": "inactive"},
      {"compound": "CCCCOP(=O)(O)OCCCC", "Potency": "inactive"},
      {"compound": "[Cl][Sn]([Cl])([Cl])[Cl]", "Potency": "inactive"},
      {"compound": "CC1(C)COP(Oc2ccccc2)OC1", "Potency": "inactive"},
      {"compound": "CNC(=O)O/N=C(\\C)SC", "Potency": "inactive"},
      {"compound": "CCCCN(CCCCO)N=O", "Potency": "inactive"},
      {"compound": "O=[N+]([O-])c1ccc2c3c(cccc13)CC2", "Potency": "inactive"},
      {"compound": "CCCCCCI", "Potency": "inactive"},
      {"compound": "COc1cccc(C(=O)NN(C(=O)c2cc(C)cc(C)c2)C(C)(C)C)c1C", "Potency": "inactive"},
      {"compound": "CC1CCCCC1NC(=O)Nc1ccccc1", "note": "(stereo not given)", "Potency": "inactive"},
      {"compound": "CC(C)(C)C(=O)C(Oc1ccc(Cl)cc1)n1cncn1", "note": "(stereo not given)", "Potency": "inactive"},
      {"compound": "COP(=S)(OC)Oc1ccc(S(N)(=O)=O)cc1", "Potency": "inactive"},
      {"compound": "ClCCOCOCCCl", "Potency": "inactive"},
      {"compound": "O=CNC(N1CCN(C(NC=O)C(Cl)(Cl)Cl)CC1)C(Cl)(Cl)Cl", "note": "(stereo not given)", "Potency": "inactive"},
      {"compound": "COC(=O)c1c(C(F)F)nc(C(F)(F)F)c(C2=NCCS2)c1CC(C)C", "Potency": "inactive"},
      {"compound": "CC1CN1P(=O)(N1CC1C)N1CC1C", "note": "(stereo not given)", "Potency": "inactive"},
      {"compound": "OC(c1ccccc1)(c1ccccc1)C1CCNCC1", "Potency": "inactive"},
      {"compound": "CNC(=O)N(C)c1nc2ccccc2s1", "Potency": "inactive"},
      {"compound": "C=C(C)[C@@H]1CC=C(C=O)CC1", "Potency": "inactive"},
      {"compound": "CNNC", "Potency": "inactive"},
      {"compound": "CCOc1nc(C(Cl)(Cl)Cl)ns1", "Potency": "inactive"},
      {"compound": "COC(=O)COc1ccc(Cl)cc1Cl", "Potency": "inactive"},
      {"compound": "O=C1OC(c2ccc(O)c(S(=O)(=O)O)c2)(c2ccc(O)c(S(=O)(=O)O)c2)c2c(Br)c(Br)c(Br)c(Br)c21", "Potency": "inactive"},
      {"compound": "COP(N)(=S)Oc1ccccc1C(=O)OC(C)C", "note": "(stereo not given)", "Potency": "inactive"},
      {"compound": "CCCSP(=S)(OCC)Oc1ccc(Cl)cc1Cl", "note": "(stereo not given)", "Potency": "inactive"},
      {"compound": "CCOP(=O)(OCC)OP(=O)(OCC)OCC", "Potency": "inactive"},
      {"compound": "CCC1(c2ccccc2)C(=O)N=C(O)NC1=O", "note": "(stereo not given)", "Potency": "inactive"},
      {"compound": "Nc1n[nH]c(N)n1", "Potency": "inactive"},
      {"compound": "CNC(=O)Oc1c(C(C)(C)C)cc(C)cc1C(C)(C)C", "Potency": "inactive"},
      {"compound": "CCN(CC)C(=O)[C@@H]1C=C2c3cccc4[nH]cc(c34)C[C@H]2N(C)C1", "Potency": "inactive"},
      {"compound": "CNC(=O)Oc1ccc(N(C)C)c(C)c1", "Potency": "inactive"},
      {"compound": "ClCC(Cl)Cl", "Potency": "inactive"},
      {"compound": "C1CCC(C2CCCCC2)CC1", "Potency": "inactive"},
      {"compound": "O=C(NCO)NCO", "Potency": "inactive"}
    ]}
  ]
}
